Over roughly 24,000 sequences, “enrichment r” has its median near 0.99; the highest 2% begin near 3.7. Shown is part of a subset that was picked to be rich in the highest values.
T1: UNK ZnF1-3 (human, UniProt Q9C0B0 31-174)
T1 sequence: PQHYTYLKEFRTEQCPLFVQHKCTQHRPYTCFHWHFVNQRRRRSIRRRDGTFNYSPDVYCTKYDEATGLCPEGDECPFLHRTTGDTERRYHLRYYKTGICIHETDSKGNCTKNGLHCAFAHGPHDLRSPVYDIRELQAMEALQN

B1: chr22:38201524:38201525:+_ENSG00000189060_ENST00000340857|hu_hu|FALSE|FALSE (ssRNA)
RNA: GGGAGUUCUACAGUCCGACGAUCCGCAGGGGCGGACGUGGAAUUCUCGGUCAUGGUGGCCUGUCUGGUCCGGCUGUUGAAGGCGCCUUCCAAAGGGCCAGCCCUCGUCGGAGGCUGAGCAAAGCCUGCCUCGGGAUCUGCUCCCAACAGAGGAUUGAGCAUCA
B2: chr16:17038481:17038482:+_ENSMUSG00000063358_ENSMUST00000069107|mus_mus|FALSE|FALSE (ssRNA)
RNA: GGGAGUUCUACAGUCCGACGAUCCUUGUCCUGACCAAUUUAAGAUCUGUAUCCUGGCUGGAAUCUAGCAGUCUCUUCAAAAAUGAGUUCUUUGAGCUUCUCCUUAGGUAAGUCGUCCAACUCCAUGUCAAACUUGAAUGGCGCCAACAGAGGAUUGAGCAUCA
B3: chr11:77336104:77336105:-_ENSG00000074201_ENST00000525064|hu_mus|hu_hu_hu_mus_False|48_108 (ssRNA)
RNA: GGGAGUUCUACAGUCCGACGAUCCUCGCACAUUGCAGUGAACAUCGCCUCCAAUGCUGACUUAUCACUGGGCACAAAUCGAAAUUCAGUAAUAGGUUCAACAUCAUCAUUGUCUUCCUCAUCUUCAUCAGAGAGAGGUUCUUUCAACAGAGGAUUGAGCAUCA
B4: 42454244_42454364_2548_CDS_ENSG00000166887_ENST00000318006|human|control|control (ssRNA)
RNA: GGGAGUUCUACAGUCCGACGAUCAUGGAGAAGGUUCUUGAGCACUUGAUUGAACCGUUUCUUUUGUGCAUUUUCUUCCAAGACCUUUUCCAGGAAGAUGCGUAUGUCAUUGAUCUGAGUGUUUGCUGGCAGAAGGUUGAGGGCCAACAGAGGAUUGAGCAUCA
B5: chr3:9412954:9412955:+_ENSG00000134077_ENST00000452837|hu_mus|hu_hu_hu_mus_False|1_78 (ssRNA)
RNA: GGGAGUUCUACAGUCCGACGAUCGGUUGAUAUCUCUUCUUUGAUGGCUGGAUUUUCAUAAUAAUCUAAGAUAUGUGAAUCUGAAGUGCUGCUGGCAUGCUUUUUCUUACCAUCUUUCUCAUCUGCUUUGUCUCCUUGUCCAUUCAACAGAGGAUUGAGCAUCA
B6: 2840810_2840930_7205_3pUTR_ENSG00000087266_ENST00000503393|human|control|control (ssRNA)
RNA: GGGAGUUCUACAGUCCGACGAUCUGAGACCCUGUCUCAGAAAAAAAAAAAAAGAAAAGAAAAAGAAAAAGACAACAAGUUAAAAAAUGGGCAAAAGAUGAUAGACACUUCACAGGAGACAAAAUCAAAAUGGUUAAUAAAAACCAACAGAGGAUUGAGCAUCA
B7: chr3:148802587:148802588:-_ENSG00000071794_ENST00000310053|hu_mus|FALSE|FALSE (ssRNA)
RNA: GGGAGUUCUACAGUCCGACGAUCUCCAACAACUUGUCCUCUCAUAGUUCCAAAUAAAACCAAAUCUUGCUCUUCAUCACUCGUUAGGAAGUCAUCUGGAGGAAUAAUGUCUUGGAAUUCAAAAUGUGGCAAGAAAGUUGAGUACAACAGAGGAUUGAGCAUCA
B8: chr3:142455422:142455423:-_ENSMUSG00000004591_ENSMUST00000043812|mus_hu|FALSE|FALSE (ssRNA)
RNA: GGGAGUUCUACAGUCCGACGAUCGAAAAAACAAUAAAGUCAUAGAUUAGGAGAAAAAAAUAUAAAAUCAAACCAAACCAAAACAAACAAAAAACUACAGGCAAGUGGAAAGUCAUGGUUUGUAAAAAGACAACCCUAAAAGAGCAACAGAGGAUUGAGCAUCA
B9: 54532081_54532201_669_3pUTR_ENSMUSG00000073678_ENSMUST00000097739|mouse|control|control (ssRNA)
RNA: GGGAGUUCUACAGUCCGACGAUCGACUGAGCAGAGACAUAAAGAAAGCAAAAGAAACACCACAGGGAAGGUUUCAACUGUAGUAACCAGACAUCUACACCAAAAAUGGAUUGUGCAAAACAACUGAUUUUUUUUUUUUUUUUACAACAGAGGAUUGAGCAUCA
B10: chr14:52780626:52780627:-_ENSMUSG00000035726_ENSMUST00000046709|mus_mus|FALSE|FALSE (ssRNA)
RNA: GGGAGUUCUACAGUCCGACGAUCUGAGCACUGCACCACAUAUGGACUUGUAAGGAGGAAAAAAAAAAAAAAAAAAAAAAAAAAAACAGCCACGAGUGCCAGUGUUUGUCUUCUGAUGCAGCAAAAACAACCCCAGAAUGUGCACAACAGAGGAUUGAGCAUCA
B11: 110765750_110770449_1192_CDS_ENSG00000174437_ENST00000539276|human|control|control (ssRNA)
RNA: GGGAGUUCUACAGUCCGACGAUCCUCAUUAAGGGAACAAGUAUCACCUUCCACUCUGUCCAGAAUGAACAUCCUGCAGACUGACAUCUGGUUUGUUGUAAGUGUACCAGUCUUGUCUGAGCAGAUAACAGAAGUACAACCAAGCAACAGAGGAUUGAGCAUCA
B12: 32390341_32390461_6886_3pUTR_ENSMUSG00000053774_ENSMUST00000115151|mouse|control|control (ssRNA)
RNA: GGGAGUUCUACAGUCCGACGAUCACUUUAACCCAAGGAGGACCCAGAGGUUCAAGGUUAUGUUCAACUAACUACACAGUCACUGAAGAGGUCAGCCUGAUCCAGGACAACCAGGACUAGAUAAAGAAAACUUAUCUCAAAGAACAACAGAGGAUUGAGCAUCA
B13: chr5:56189439:56189440:+_ENSG00000095015_ENST00000399503|hu_hu|FALSE|FALSE (ssRNA)
RNA: GGGAGUUCUACAGUCCGACGAUCAAAGACUGGAUGCUUCAGUAGCUCUCUUGAUGGAGGUCUGUCCUGAGGUUGAAGUUCUAAACAACGAAGAGCCACAUCUCGUAAACCAGGAGACAAAUGUGAAGGGAUCGAUGGAGCAGUCAACAGAGGAUUGAGCAUCA
B14: chr7:141441981:141441982:+_ENSG00000106028_ENST00000265304|hu_mus|hu_hu_hu_mus_False|38_38 (ssRNA)
RNA: GGGAGUUCUACAGUCCGACGAUCCUCAUGUCUUACAAACUGACGAAAUACCUGUAACACAGGUCUUCGAAACAUGGCUUCUGUUUUUCUUACAACCAGUCUAAUCUGCUUUUCCUAAAGGAAAGAAAGAAAAGAGAAAAAUGACAACAGAGGAUUGAGCAUCA
B15: chr1:33860009:33860010:-_ENSMUSG00000042197_ENSMUST00000044455|mus_mus|motif|central (ssRNA)
RNA: GGGAGUUCUACAGUCCGACGAUCGCUGGAGAUAUCCCAAGGAACUGACGAGCUCUCACUUGGCCUAGAAUGAUGAAAUCGGAAACAACUCCUGGACUGCAGAUCACGUAUGACUCGGGACAUCUCAGCCACUUGUGUCUGGAGCAACAGAGGAUUGAGCAUCA
B16: chr4:148551591:148551592:-_ENSMUSG00000063077_ENSMUST00000060537|mus_hu|mus_mus_mus_hu_False|1_48 (ssRNA)
RNA: GGGAGUUCUACAGUCCGACGAUCACCUGACAAAAUUAAAUAUCCCUGUAAAUUAGACAAUAAGCAGCAGGCAACAAAGUCUUUGCUUUGAAAUAUGUGCCAGGAAAAGUCAUCUUGUUUUUAGAUCUCAAGAGACACAACCAUCAACAGAGGAUUGAGCAUCA
B17: chr1:39494447:39494448:+_ENSG00000168653_ENST00000372967|hu_mus|hu_hu_hu_mus_False|98_98 (ssRNA)
RNA: GGGAGUUCUACAGUCCGACGAUCGCACCGAGCGGCGAUCUUGUAGGGCUGUUCUGCGCUUAGGAACAUAAAGUGCCGGUCCAGGCUGAUGCCCAGCUUUUUCUGUAUGUCAAGGAAAGGCAUGGCUCUGCAGUGCCCUUGUCACAACAGAGGAUUGAGCAUCA
B18: chr16:75674161:75674162:-_ENSG00000065427_ENST00000302445|hu_hu|motif|central (ssRNA)
RNA: GGGAGUUCUACAGUCCGACGAUCCCUACCUGCCACCUUUAAGGUGAUGUCAGUCAGGUGAUCCCCAGGCUGCAGGUGACGGUAUUUUUGGAUGAAGUCAGUGAGUGAGAUGUCUACAUGGAACUUGUGUGGGUAUGGGUCUUCCAACAGAGGAUUGAGCAUCA
B19: 76004153_76004273_12107_CDS_ENSMUSG00000022565_ENSMUST00000071869|mouse|control|control (ssRNA)
RNA: GGGAGUUCUACAGUCCGACGAUCCUUCAUGGCCUGGAAGAGGGAGAUGAGUUUCCCAGAGUAGGGGUCCUUGUAGCCAGUGACGGCACGCUCAGCUGACAGCAGCUUGUCCUUGAACUCGGGGCCCACAAUACCCAUACGAACCAACAGAGGAUUGAGCAUCA
B20: chr11:93905761:93905762:+_ENSMUSG00000020859_ENSMUST00000103168|mus_mus|motif|central (ssRNA)
RNA: GGGAGUUCUACAGUCCGACGAUCCGCUGGCACCCCGGUAGAAAUAGAAAAGUGCACAAGCAGCAAAACAGAGAGAGAUACGGAGAUCGCAGAAUUAAUGACCACCGCCCCGCCAACAAAGCCAAACACAAACAGCAGCAUGCACAACAGAGGAUUGAGCAUCA
B21: chr13:113691719:113691720:-_ENSMUSG00000016018_ENSMUST00000022281|mus_hu|FALSE|FALSE (ssRNA)
RNA: GGGAGUUCUACAGUCCGACGAUCGUAUUCACCAGAAGAAAUCCAUCGGAAAUCCUUCCCAUCAAAUUUGCGGGCAUUUGUAAAUAAAACAGUUCUAGCUGGCAUGUUAAUUCCCAUAGCAAAGGUCUCCGUGGCAAAUAAGGCCAACAGAGGAUUGAGCAUCA
B22: chr7:135612788:135612789:-_ENSG00000105887_ENST00000393085|hu_mus|FALSE|FALSE (ssRNA)
RNA: GGGAGUUCUACAGUCCGACGAUCGCCAAGAGGUGAAAACAAAGGUCUCAAAACACCCUGUUGCAUUAUAUUGACUCAUAGACUGAUCAUGUGCCUUCCACUUCCUAGCAGAAUGUCCAACUCUAUAGCUGCUUGGCCUUUUGGCAACAGAGGAUUGAGCAUCA

These binders were tested against T1, UNK ZnF1-3 (assay: nsRBNS (natural sequence RNA bind-n-seq); RBNS binding buffer (assumed for nsRBNS): 25 mM Tris pH 7.5, 150 mM KCl, 3 mM MgCl2, 0.01% Triton X-100, 500 ug/ml BSA, 20 U/ml SUPERase-In, 4 C; UNK is unkempt and MSI1 is Musashi-1; names of the RNAs are library labels; protein concentration not given here; high values mean tight binding).

Binder | binding signal
B1 | 0.944 enrichment R
B2 | 0.719 enrichment R
B3 | 0.872 enrichment R
B4 | 1.14 enrichment R
B5 | 0.44 enrichment R
B6 | 8.04 enrichment R
B7 | 1.23 enrichment R
B8 | 3.8 enrichment R
B9 | 4.75 enrichment R
B10 | 12.8 enrichment R
B11 | 0.886 enrichment R
B12 | 1.33 enrichment R
B13 | 1.08 enrichment R
B14 | 0.817 enrichment R
B15 | 0.781 enrichment R
B16 | 1.29 enrichment R
B17 | 0.548 enrichment R
B18 | 0.761 enrichment R
B19 | 1.29 enrichment R
B20 | 2.32 enrichment R
B21 | 1.77 enrichment R
B22 | 1.02 enrichment R

— article PMC12136788
